HCMV inh – qHTS Assay for inhibitors of the human cytomegalovirus (HCMV); AID 1259415, 2018; HFF cells, HCMV-luciferase reporter, 72 h; active compounds read low; activity change, negative = inhibition, % at 57.5 µM; 410,000 compounds, 4.5% hits; in the data active = activity change below about -60%; inconclusive = no clear call, values can overlap the other calls; inactive = above about -39%
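After 16 h attachment at 37C, HFF cells received test compound and HCMV-luciferase (1 PFU/cell); reporter luminescence read 72 h later, data normalized against buffer-only and known inhibitor Salinomycin.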
Vaccinia Venus – qHTS for Stage-Specific Inhibitors of Vaccinia Orthopoxvirus: Venus Reporter Primary qHTS. Vaccinia virus Venus reporter expression, fluorescence. Potency, µM (highest dose often 36.5 µM), without a hit: at the top dose activity change, negative = inhibition, hits mostly inhibitors. 330,000 compounds, 0.46% hits. AID 720580, 2013; calls by dose curve; tested in A549 cells; note: potency is the fitted concentration of half-maximal effect; nearly all actives have a fitted effect of over 30% in size
HCV inh – qHTS Assay for Inhibitors of Hepatitis C Virus (HCV) | Huh7.5.1 HCVcc-Cre infection, luciferase reporter, 44 h | Potency, µM (titrated, usually from 41.8 µM), for inactives: top-dose activity change, negative = inhibition, usual class: inhibitors | 340,000 compounds, 3.4% hits; note: potency is the fitted concentration of half-maximal effect
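HCVcc-Cre virus at an moi near 0.5 was added right after compound to cells cultured 4 h from seeding (1,000 cells/well). Luciferase activity was determined 44 h later, 15 min after substrate addition at RT.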
FMDV inh – High Throughput Screening for Foot and Mouth Disease Virus Antivirals; 410,000 compounds, 1.2% hits; FMDV antiviral cell-based qHTS; AID 1159524, 2015; Potency, µM (titrated, usually from 57.9 µM), without a hit: at the top dose activity change, negative = inhibition, actives largely listed as inhibitors; calls by dose curve; tested in HEK293T cells; note: read-out not given here; potency is the fitted concentration of half-maximal effect; nearly all actives have a fitted effect of over 45% in size
VACV mCherry inh – qHTS for Stage-Specific Inhibitors of Vaccinia Orthopoxvirus: mCherry Reporter Primary qHTS; Potency, µM (doses to about 36.5 µM), for inactives: top-dose activity change, negative = inhibition, hits mostly inhibitors; Vaccinia virus mCherry reporter infection, fluorescence; 310,000 compounds, 0.63% hits; calls by dose curve; tested in A549 cells; note: potency is the fitted concentration of half-maximal effect; nearly all actives have a fitted effect of over 35% in size
FBPA Giardia inh – qHTS Assay for Inhibitors of Fructose-1,6-bisphosphate Aldolase from Giardia Lamblia. 290,000 compounds, 0.71% hits. A8B2U2. Potency, µM (doses to about 59.6 µM), for the others: at the highest dose activity, negative = inhibition, usual class: inhibitors. purified Giardia FBPA. AID 2451, 2010; note: potency is the fitted concentration of half-maximal effect; nearly all actives have a fitted effect of over 55% in size
Target sequence (A8B2U2 whole entry, looked up): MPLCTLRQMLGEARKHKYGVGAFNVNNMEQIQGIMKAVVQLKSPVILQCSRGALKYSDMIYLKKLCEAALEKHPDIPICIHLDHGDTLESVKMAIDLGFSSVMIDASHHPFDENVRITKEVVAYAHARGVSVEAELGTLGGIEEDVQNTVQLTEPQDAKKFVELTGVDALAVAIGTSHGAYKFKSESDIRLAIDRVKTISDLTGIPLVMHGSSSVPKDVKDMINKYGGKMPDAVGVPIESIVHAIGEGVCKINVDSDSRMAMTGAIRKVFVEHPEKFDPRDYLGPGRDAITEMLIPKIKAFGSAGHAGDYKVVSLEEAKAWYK
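40 nM FBPA preincubated 10 min at RT with compound (up to 57.5 uM final), then substrate plus GAPDH/TPI/NAD/arsenate coupling and diaphorase/resazurin added. Fluorescence read after 20 min at RT, 525/598 nm.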
Starred values were filed as active, the others as inactive; i = inactive; ? = inconclusive; · = not tested or not shown; ! = not active in a repeat; [ ] = dose if it differs, or a comment. Rows were chosen to be rich in hits. Some 7.5% of all compounds tested hit in one or more screens of this group. Unless noted, calls come from the whole dose curve; as a rule, active = well fitted curve in the direction sought with a large enough effect; inconclusive = small, poorly fitted or top-dose-only effect, or another doubt; inactive = no such curve, though single readings can be large; an effect the other way counts as inactive or inconclusive. % is set by controls: 0 for no effect and ±100 for the full control effect.

SMILES	HCMV inh	Vaccinia Venus	HCV inh	FMDV inh	VACV mCherry inh	FBPA Giardia inh
O=C(Nc1ccc(O)c2c(=O)cc(-c3ccccc3Cl)oc12)c1ccccc1Cl	-8.4	-0.9%	5.9%	4.0%	i	4.6%
CCC(C)(C)n1nnnc1C(C(C)C)N(Cc1ccco1)Cc1cc2cc3c(cc2[nH]c1=O)OCO3 (centres undefined)	68.3	·	22.4µM*	?	·	-5.6%
COc1cccc(C(=O)N=c2sc3c(C)ccc(OC)c3n2C)c1	57.7	-1.7%	?	55.4%	i	-0.2%
CC(C)Cc1ccc(CN2CCCC(NC(=O)c3ccoc3)C2)cc1 (centres undefined)	-32.7	-24.3%	?	-28.5%	-9.8%	·
CC(C)Cn1c(C(C)C)nc([N+](=O)[O-])c1Sc1ccc(Cl)cn1	-3.6	·	?	?	·	-3.6%
CC(C)c1ccc(NC(=O)C2CCCN(S(=O)(=O)c3ccc4[nH]c(=O)ccc4c3)C2)cc1 (centres undefined)	-91.8*	?	·	?	?	·
COc1ccc(OCCN2CCN(C(=O)c3ccc(OC)c(OC)c3)CC2)cc1	-13.7	-17.8%	8.91µM*	?	i	8.7%
CC(=O)N1CCc2cc(NC(=O)C3(C)CCN3Cc3ccccc3OC(F)F)ccc21 (centres undefined)	-61.0*	-5.2%	·	?	?	·
Cc1cccc(CCNC(=O)c2cc3c(s2)-c2c(C)cccc2OC3)c1	-20.3	-28.2%	·	?	-25.0%	·
CC(=O)n1cc(C=O)c2ccccc21	·	1.5%	·	·	23.1%	·
O=C(NCCc1nnc2n1CCN(Cc1ccc(F)c(F)c1)CC2)c1ccoc1	·	-7.1%	·	-4.7%	-9.4%	·
CC(C)(C)NC(=O)CSc1nc(Cc2ccccc2)nc2ccccc12	-66.8*	·	12.6µM*	-1.2%	·	7.5%
NC(=O)C(=O)NN=C1C2CC3CC(C2)CC1C3	17.5	1.9%	2.0%	-14.7%	5.2%	-9.6%
O=C(CCS(=O)(=O)c1ccc(F)cc1)Nc1nnc(-c2cccs2)o1	-4.5	12.6µM*	-4.1%	-21.3%	?	·
C1=Cc2ccccc2/C1=C\c1cc2c3c(c1)CCCN3CCC2	·	10.2%	·	·	26.0%	·
CCn1c(C)nc2cc(C(=O)NN=Cc3ccc([N+](=O)[O-])cc3)ccc21	13.7	-12.2%	6.5%	-20.8%	-15.7%	·
O=C(Nc1ccc(S(=O)(=O)N2CCOCC2)cc1)C1CCN(S(=O)(=O)c2ccc(F)cc2)CC1	-65.8*	-18.6%	?	0.0%	-22.2%	·
CC(=O)Oc1ccccc1/C=C1\CCOC1=O	-62.4*	-25.3%	12.8%	·	-19.2%	2.3%
COCCNC(=O)C1CCCN(C(=O)c2ccnc(Cl)c2)CC1 (centres undefined)	-68.5*	-0.4%	·	-14.6%	i	·
O=C1/C(=N\S(=O)(=O)c2cccs2)C([n+]2ccccc2)=C([O-])c2ccccc21	-66.3*	·	6.31µM*	25.1µM*	·	?
O=C1N[C@H](Cc2ccccc2)COC(=O)[C@@H](Cc2ccc(F)cc2)CC/C=C/C[C@H]1CC(=O)N(CCO)Cc1ccccc1	9.4	-27.6%	?	-37.6%	i	·
Cc1csc(NC(=O)C(C)Oc2ccc(Cl)cc2C)n1 (centres undefined)	0.0	·	?	1.1%	·	·
Cn1nc(C(F)(F)F)c(C#N)c1N1CCN(c2ccccc2)CC1	?	-11.8%	?	-18.0%	·	0.3%
CC1OC(CCc2cccc(Cl)c2)Cc2[nH]c(=S)[nH]c(=O)c21 (centres undefined)	-27.3	-15.6%	·	0.0%	-21.2%	·
COc1ccc(Nc2nnc(SCC(=O)/C=C3/N(C)c4ccccc4C3(C)C)s2)cc1	-74.1*	-8.9%	?	20µM*	-2.2%	-4.9%
SMILES	HCMV inh	Vaccinia Venus	HCV inh	FMDV inh	VACV mCherry inh	FBPA Giardia inh
CC1CCCCN1CCCNC(=O)c1ccc2c(c1)NC(=O)CN2C (centres undefined)	4.6	-1.6%	·	-6.4%	?	·
CCc1cccc(NC(=O)C(CC(C)C)NS(=O)(=O)c2ccc3c(c2)oc(=O)n3C)c1 (centres undefined)	-4.5	-9.3%	·	38.2%	-12.3%	·
COc1ccc(-c2nc3ccccn3c2CN2CCN(c3ccccc3F)CC2)cc1	-60.8*	-22.5%	?	-27.2%	-25.8%	-7.6%
COC(=O)c1c(NC(=O)Cn2cc([N+](=O)[O-])cn2)sc2c1CCC2	-38.0	-8.3%	?	-20.9%	·	0.5%
O=C(c1cccc(F)c1)N1CCC2(CC1)CCN(C(c1ccccc1)c1ccccc1)CC2	·	·	·	-18.4%	·	-7.5%
CC(C)c1ccc(S(=O)(=O)N2CCC(C(=O)N3CCN(c4cccc(Cl)c4)CC3)CC2)cc1	-69.2*	·	?	-16.2%	·	·
O=C([C@H]1[C@H](CO)[C@H]2Cn3c(cccc3=O)[C@@H]1N2C(=O)c1ccc(F)cc1)N1CCCCC1	13.9	·	·	·	·	·
CC(c1ccon1)N(C)C(=O)c1cnn(-c2ncc3c(n2)-c2ccccc2CC3)c1C1CC1 (centres undefined)	·	-22.5%	·	24.8%	-19.7%	·
O=C1NC(=Nc2ccc(Cl)cc2)/C(=C/c2ccco2)S1	-80.0*	11.7%	?	48.2%	-0.9%	-24.5%
O=S(=O)(c1ccccc1)N(CC(F)(F)F)c1ccc(C(O)(C(F)(F)F)C(F)(F)F)cc1	-23.2	11.2µM*!	·	?	?	-7.2%
O=C(Nc1ccc(C(=O)OCc2cc(=O)n3nc(C4CC4)sc3n2)cc1)c1ccccc1	6.2	-11.9%	·	?	-9.6%	·
CCCCC(=O)NC(c1ccc(Cl)cc1Cl)c1ccc2cccnc2c1O (centres undefined)	-104.1*	?	?	10.3%	?	?
Cc1cc(N2CCN(C)CC2)nc2ccc(NC(=S)N3CCN(c4ccc(F)cc4)CC3)cc12	-33.4	-13.6%	10µM*	20.3%	-27.8%	0.0%
COc1ccc(CNC(=O)c2cn(Cc3ccc(S(=O)(=O)N(C)C)cc3)c(=O)s2)cc1	-81.2*	-10.4%	·	?	-0.4%	·
CN(C)CCOc1ccc(C(C)(C)c2ccccc2)cc1	-26.5	-3.7%	7.7%	-2.0%	i	?
CCOC(=O)c1c(NC(C)=O)sc2c(OCC(O)CN(CC)CC)c(Br)ccc12 (centres undefined)	-101.2*	-14.6%	5.62µM*	14.2%	-11.8%	-0.6%
Cc1onc(-c2c(F)cccc2Cl)c1C(=O)Nc1cc(S(=O)(=O)N2CCCCC2)ccc1O	-100.2*	?	?	?	?	·
c1ccc(Nc2ncnc3sccc23)cc1	-60.7*	-11.6%	-15.6%	-9.0%	-3.1%	-7.4%

Bioassay records (PubChem)
